Results reported in PubChem BioAssay AID1159580 (chemical genetic matrix, 2015).
Several values for one entry are separate records, joined by “and”; a condition that tells them apart may be missing. Equal values may be shown once. Hit rate of the full screen: of about 5,500 compounds, about 2,000 (36%) were called active. Inconclusive results (about 18%) are left out. No stated cut-off is given here; in the data, active means normalized growth mostly below about 0.91 (no sharp cut-off); inconclusive means no clear call, values can overlap the other calls; inactive means mostly above about 0.92. Some of the results follow.

Test: chemical genetic growth profiling, strain panel (AID 1159580);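 further: tested at 20 µM; growth read once vehicle control cultures reached saturation at 30 °C; 1 = growth at the plate median or of vehicle wells; lower values mean less growth of the strain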
Settings: S. cerevisiae deletion strains, growth OD

Measured: normalized growth

Nc1ccc(C(=O)NCC(=O)O)cc1
inactive: locus YAL021C, strain ccr4, active compounds read low 1.02 | locus YAL026C, strain drs2, active compounds read low 1.02 | locus YAL030W, strain snc1, active compounds read low 0.998 | locus YBL061C, strain skt5, active compounds read low 1.01 | locus YBR009C, strain hhf1, active compounds read low 1.01 | locus YBR021W, strain FUR4, active compounds read low 1.01 | locus YBR023C, strain chs3, active compounds read low 1.02 | locus YBR171W, strain sec66, active compounds read low 1.02 | locus YBR229C, strain ROT2, active compounds read low 1 | locus YBR231C, strain swc5, active compounds read low 1.01 | locus YBR279W, strain paf1, active compounds read low 1.01 | locus YCL011C, strain gbp2, active compounds read low 1.02 | locus YCL016C, strain dcc1, active compounds read low 1.02 | locus YCL029C, strain bik1, active compounds read low 1 | locus YCL069W, strain vba3, active compounds read low 1 | locus YCR088W, strain abp1, active compounds read low 1.01 | locus YDL005C, strain med2, active compounds read low 1.01 | locus YDL035C, strain GPR1, active compounds read low 1.01 | locus YDL040C, strain nat1, active compounds read low 1 | locus YDL074C, strain BRE1, active compounds read low 0.992 | locus YDL101C, strain DUN1, active compounds read low 1 | locus YDL134C, strain PPH21, active compounds read low 1.01 | locus YDL185W, strain tfp1, active compounds read low 1.01 | locus YDL192W, strain arf1, active compounds read low 1.01 | locus YDR001C, strain nth1, active compounds read low 1.01 | locus YDR069C, strain doa4, active compounds read low 1 | locus YDR101C, strain arx1, active compounds read low 0.993 | locus YDR137W, strain rgp1, active compounds read low 1.02 | locus YDR150W, strain NUM1, active compounds read low 1.01 | locus YDR159W, strain sac3, active compounds read low 0.979 | locus YDR162C, strain NBP2, active compounds read low 1.01 | locus YDR195W, strain ref2 0.999 | locus YDR297W, strain sur2, active compounds read low 1.02 | locus YDR318W, strain mcm21, active compounds read low 1.02 | locus YDR334W, strain swr1, active compounds read low 1.04 | locus YDR335W, strain msn5, active compounds read low 1.02 | locus YDR388W, active compounds read low 1 | locus YDR392W, strain spt3, active compounds read low 1.03 | locus YDR502C, strain sam2, active compounds read low 1.01 | locus YEL003W, strain gim4, active compounds read low 1.02 | locus YEL037C, strain rad23, active compounds read low 0.998 | locus YEL061C, strain CIN8 (second series), active compounds read low 1.01 | locus YEL061C, strain CIN8, active compounds read low 1 | locus YER015W, strain faa2, active compounds read low 0.996 | locus YER016W, strain bim1, active compounds read low 1.02 | locus YER110C, active compounds read low 1.02 | locus YER111C, strain swi4, active compounds read low 0.996 | locus YER155C, strain BEM2 (second series), active compounds read low 1.02 | locus YER155C, strain BEM2, active compounds read low 0.994 | locus YER167W, strain BCK2, active compounds read low 1.01 | locus YFR010W, strain ubp6, active compounds read low 0.999 | locus YGL078C, strain dbp3, active compounds read low 1.02 | locus YGL086W, strain mad1, active compounds read low 1.01 | locus YGL167C, strain pmr1, active compounds read low 1.02 | locus YGL173C, strain kem1, active compounds read low 1.01 | locus YGL227W, strain vid30, active compounds read low 1 | locus YGL240W, strain doc1, active compounds read low 0.993 | locus YGL248W, strain PDE1, active compounds read low 0.992 | locus YGL253W, strain hxk2, active compounds read low 1.02 | locus YGR135W, strain pre9, active compounds read low 1.04 | locus YGR229C, strain SMI1, active compounds read low 0.99 | locus YGR252W, strain gcn5, active compounds read low 1.01 | locus YHR013C, strain ard1, active compounds read low 1.03 | locus YHR027C, strain rpn1, active compounds read low 1.02 | locus YHR030C, strain SLT2, active compounds read low 1.01 and 0.968 | locus YHR079C, strain IRE1 (second series), active compounds read low 1.01 | locus YHR079C, strain IRE1, active compounds read low 0.971 | locus YHR094C, strain hxt1, active compounds read low 1.01 | locus YHR129C, strain ARP1, active compounds read low 1 | locus YHR142W, strain chs7, active compounds read low 1.02 | locus YHR200W, strain rpn10, active compounds read low 1.02 | locus YIL066C, strain RNR3, active compounds read low 1 | locus YIL073C, strain SPO22, active compounds read low 1.05 | locus YIL125W, strain kgd1, active compounds read low 1.01 | locus YIR030C, strain dcg1, active compounds read low 1 | locus YJL092W, strain hpr5, active compounds read low 1.02 | locus YJL095W, strain BCK1 (second series), active compounds read low 1.01 | locus YJL095W, strain BCK1, active compounds read low 0.985 and 0.967 | locus YJL115W, strain asf1, active compounds read low 1.02 | locus YJL129C, strain trk1, active compounds read low 1.02 | locus YJL134W, strain LCB3, active compounds read low 1 | locus YJL154C, strain vps35, active compounds read low 1 | locus YJL164C, strain tpk1, active compounds read low 1.01 | locus YJL166W, strain qcr8, active compounds read low 1.03 | locus YJL168C, strain set2, active compounds read low 1 | locus YJL187C, strain SWE1 (second series), active compounds read low 0.982 | locus YJR043C, strain POL32, active compounds read low 1.01 | locus YJR066W, strain TOR1, active compounds read low 0.928 | locus YJR075W, strain HOC1, active compounds read low 0.999
